# Data: ChEMBL document CHEMBL3433997, “St. Jude Leishmania screening dataset” (2016)
# Target: Glucose transporter (Leishmania mexicana) (UniProt O61059)
# Assay: ST_JUDE_LEISH: Cytotoxicity at 2uM final concentration against transgenic Leishmania Mexicana promastigotes LmGT2 that are glucose transport deficient and complemented with the L. Mexicana glucose transporter 2. Activity is measured by DNA content using SYBR green in vitro
# Format: functional
row,Compound,inhibition
1,O=C(Nc1ccc(Oc2cccnc2)cc1)C1CCN(Cc2cc(Cl)ccc2O)CC1,1.47%
2,Cc1cccc2nc(-c3ccc(-c4ccc(CNCc5cnn(-c6ccccc6)n5)cc4)s3)[nH]c12,-1.83%
3,CCCN(c1ccc(O)c(CN2CCCCC2)c1)c1ccc([N+](=O)[O-])cn1,1.09%
4,Oc1cccc2c1CC(NCc1ccccc1)CC2 (stereo unspecified),2.32%
5,C(=N\Nc1nccc2sc(-c3ccccc3)cc12)/c1cccnc1,3.16%
6,CC(=Nc1ccc(Cl)c(Cl)c1)N(C)C,0.02%
7,Cc1ccc(C)c(CC(=O)N2CCC(n3c(C)nc4ccc(F)cc43)CC2)c1,2.07%
8,O=C(Nc1cccc(C(F)(F)F)c1)c1cccc(S(=O)(=O)NCC2CCN(CC3CCCCC3)CC2)c1,-0.78%
9,Oc1ccc2[nH]cc(C3CCN(CCCCCCCCCN4CCC(c5c[nH]c6ccc(O)cc56)CC4)CC3)c2c1,-1.9%
10,Cc1ccc2ccccc2c1CCCON1C(=N)N=C(N)NC1(C)C,2.74%
11,COc1ccc(-n2ccnc2SCC(=O)Nc2cc(Cl)ccc2OC)c(OC)c1,4.9%
12,Cc1cccc2nc(-c3cccc(-c4cccc(CNCCc5cccn5C)c4)c3)[nH]c12,-0.27%
13,CC1(C)NC(N)=NC(=N)N1OCCCc1ccc(Cl)cc1Cl,2.33%
14,COc1cccc2cc(C(=O)N[C@@H](CC(C)C)C(=O)N[C@H](C=NN3CCOC3=O)Cc3ccccc3)oc12,-0.91%
15,NC(=O)COc1cccc2c1CCN(CCN1CCC(NC(=O)c3ccc(-c4ccc(Cl)cc4)cc3)CC1)C2,2.71%
16,Cc1ccc(CNC(=O)c2ccc(CN3CCCN(Cc4ccsc4)CC3)cc2)cc1,2.87%
